The source of these data is paper PMC4552634, “A New Set of Chemical Starting Points with Plasmodium falciparum Transmission-Blocking Potential for Antimalarial Drug Discovery” (PLoS ONE, 2015).

Hit rate of the full screen: of about 13,000 compounds, about 3,200 (25%) showed an effect of 50% or more. The list shows a part of the results.

The % Inhibition is the drop in the measured response relative to a control, in per cent.

This test relates to P. falciparum stage V gametocytes. Also on record: BacTiter-Glo ATP luminescence viability of purified stage V gametocytes in 384-well plates, per cent inhibition versus DMSO. To be noted: 48 h, 5 µM; inhibitor.
Regarding `FC(F)(F)c1ccc(Nc2nnnc3ccccc23)cc1` [TCMDC-125603], the “% Inhibition” value is 38.58%. Under `O=C(C=Cc1ccc(Cl)c(Cl)c1)NCCCCCN1CCC(CCCNC(=O)c2ccc3c(c2)OCO3)CC1` [TCMDC-139574] stands 21.18%; under `CCNc1cc(C(=O)N[C@@H](Cc2ccccc2)[C@H](O)CNC(C)Cc2cccc(Cl)c2)cc(N2CCCCS2(=O)=O)c1` (stereo partly drawn) [TCMDC-135412], 76.43%.

For the compound `CN1CCN(c2nsc3ccc(-c4ccc(NC(=O)Nc5cc(C(F)(F)F)ccc5F)cc4)cc23)CC1` [TCMDC-133435], the “% Inhibition” value turned out to be 89.92%. Under `CS(=O)(=O)c1ccc2nc(NC(=O)c3csnn3)sc2c1` [TCMDC-125074] stands 49.99%; under `CCCCOc1cc(OC)c2ccccc2c1CCNCCCCNCCc1c(OCCCC)cc(OC)c2ccccc12` [TCMDC-137845], 110.3%. With `CC1(C)N=C(N)N=C(N)N1OCCCOc1ccc(N)cc1` [TCMDC-131698] the figure was -10.87%. With `O=C(/C=C/c1ccc(Cl)cc1)NCCCCCN1CCCC(C(=O)Nc2ccc(Cl)c(Cl)c2)C1` (stereo not drawn) [TCMDC-136125] the figure was -14.11%; with `Fc1cccc(COc2ccc(Nc3ncnc4sc(C#CC5CCCCN5)cc34)cc2Cl)c1` (centres unmarked) [TCMDC-138878], 40.6%; with `COc1cc(C(=O)N2CCOC(CCN3CCC[C@H]3C(=O)Nc3ccccc3)(c3ccc(Cl)c(Cl)c3)C2)cc(OC)c1OC` (some centres unmarked) [TCMDC-135571], 90.6%. As to `Cc1cc(N2CCC(NS(=O)(=O)c3ccc(F)cc3)CC2)nc(Nc2cccc(C#N)c2)n1` [TCMDC-134214], the “% Inhibition” value worked out at 18.32%. In the case of `O=C(Cn1c(SCc2cccc(F)c2F)cc(=O)c2ccccc21)N(CCn1ccnc1)Cc1ccc(-c2ccc(C(F)(F)F)cc2)cc1` [TCMDC-141468], the “% Inhibition” value stood at 91.6%.

On to `CCc1c(CCNCCCCCCNC(C)(C)Cc2ccc3c(c2CC)OCO3)ccc(OC)c1OC` [TCMDC-132055], for which the “% Inhibition” value came to 110.7%. With `CC(C)(NCc1ccc(OC(F)(F)F)cc1)c1nc(-c2ccc(Cl)c(O)c2)c(-c2ccncc2)[nH]1` [TCMDC-140709] the figure was -27.3%; with `CCN1CCCC1CN(Cc1ccc(-c2ccc(C(F)(F)F)cc2)cc1)C(=O)Cn1c(CCc2cccc(F)c2F)nc(=O)c2ccccc21` (centres unmarked) [TCMDC-141061], 68.75%; with `Cc1[nH]c(C)c(-c2ccc(Oc3cc(Cl)cc(Cl)c3)cc2)c(=O)c1Cl` [TCMDC-137391], 69.19%. As for `O=C(/C=C/c1ccc(Cl)c(Cl)c1)NCC1CCN(Cc2ccc(O)cc2)CC1` [TCMDC-141740], the “% Inhibition” value turned out to be 34.51%. Under `NC(=O)c1ccc(C(=O)Nc2cccc(-c3csc(-c4nc5ccccc5[nH]4)c3)c2)cc1` [TCMDC-132400] stands -14.2%; under `CCCCCCNC(=O)C1Cc2c([nH]c3ccc(Br)cc23)C2(CCN(CCc3ccccc3)CC2)N1` (centres unmarked) [TCMDC-141182], -10.63%; under `NC(N)=NC(=O)Nc1cc(Cl)c(Cl)c(Br)c1` [TCMDC-137463], -17.34%. With `CC(=O)c1ccc2c(c1)CCN(CCC1CCC(NC(=O)c3cc4ccccc4[nH]3)CC1)CC2` (stereo not drawn) [TCMDC-139776] the figure was -25.73%; with `CCCc1ccc(NC(=O)c2cccc(CN3CCCN(Cc4cccc(O)c4)CC3)c2)cc1` [TCMDC-135978], 12.81%; with `NC(=O)c1sc(-n2cnc3ccc(OCC4CCNCC4)cc32)cc1OCc1ccccc1C(F)(F)F` [TCMDC-135173], 107%. Under `COc1cc(NC(=O)N2CCc3cc(OC)c(OCCN4CCCCC4)cc32)cc(C(F)(F)F)c1` [TCMDC-140782] stands 9.489%. Turning to `CC1(C)N=C(N)N=C(N)N1OCc1cc(Cl)c(CON2C(N)=NC(N)=NC2(C)C)cc1Cl` [TCMDC-131624], the “% Inhibition” value was found to be 88.84%. Regarding `CCOC(=O)c1c[nH]c2c(ccc3ccccc32)c1=O` [TCMDC-123857], the “% Inhibition” value is 33.13%. Under `CC(C)n1ncc2c3c(N)nc(N)nc3ccc21` [TCMDC-137866] stands 12.93%; under `CC(C)Cc1nc(N)nc(N)c1-c1ccc(Cl)cc1` [TCMDC-137932], 19.17%. With `CCCCCCCCn1c2c(c(=N)c3c1CCC3)CCCC2` [TCMDC-125653] the figure was 74.53%; with `Cc1cc(NCCC(=O)Nc2ccccc2)nc(NCCOc2ccccc2)n1` [TCMDC-134878], 88.65%; with `O=C(/C=C/c1ccc(Cl)cc1)Nc1ccc2nc(CN3CCCC3)ccc2c1` [TCMDC-135629], -22.56%.

Consider `Cc1cc2nc(-c3ccc(/C=C/C(=O)NCCc4ccccc4)cc3)[nH]c2cc1C` [TCMDC-140438], for which the “% Inhibition” value is given as -13.04%. With `Cc1cccc(C=NNc2cc(C)nc3ccc(F)cc23)n1` [TCMDC-142019] the figure was -41.63%; with `CCC(=O)Oc1ccc(NC(=O)c2cccc(OC)c2)cc1` [TCMDC-131408], 8.36%. On to `O=[N+]([O-])c1cc(/C=N/Nc2nc3nonc3nc2Nc2ccc(F)cc2)c(Cl)cc1Cl` [TCMDC-124221], for which the “% Inhibition” value is -26.03%. With `N=c1c(C(=O)NCc2ccccc2)cc2c(=O)n3ccccc3nc2n1CCc1ccccc1` [TCMDC-124378] the figure was 0.2894%. Turning to `CC(C)OCCCNC(=O)c1nc(-c2cccc(C(F)(F)F)c2)sc1C(C)C` [TCMDC-133788], the “% Inhibition” value is 3.705%. Under `O=C(NC1CCN(CCC[C@]2(c3ccc(Cl)c(Cl)c3)CCCN(C(=O)c3ccccc3)C2)CC1)c1ccc(Cl)cc1` [TCMDC-141713] stands -34.58%; under `COc1ccc(Cc2c(C)nc3nc(N)nc(N)c3c2C)cc1OC` [TCMDC-137649], 1.878%; under `Cc1csc(-c2ncc(OC[C@@H](N)Cc3ccccc3)cc2-c2ccc3n[nH]c(C)c3c2)c1` [TCMDC-136087], -8.857%. Under `Cc1cc(C(F)(F)F)n2nc(C(=O)N(Cc3cncn3Cc3ccccc3F)CC3CC3)cc2n1` [TCMDC-132463] stands -10.43%. Under `COc1ccc2nccc([C@@H](O)CN3CCC(NC(=O)c4nc(Cl)c(Cl)c(N)c4Cl)CC3)c2c1` [TCMDC-140771] stands 4.246%; under `Cc1cc(NS(=O)(=O)c2cccc(C(C)N3CCC(N4CCCC4)CC3)c2)ccc1C(C)C` (centres unmarked) [TCMDC-133708], 8.518%; under `COC(=O)c1cc(OC)c(OC)cc1NC(=O)NC12CC3CC(CC(C3)C1)C2` [TCMDC-124384], -44.27%. With `COc1ccc(S(=O)(=O)N(CC(=O)NN=C(C)c2cccs2)c2cc(C)cc(C)c2)cc1OC` [TCMDC-125737], the “% Inhibition” value is 0.7472%. With `COc1ccc(NC(=O)/C=C/c2ccccc2Cl)cc1OCCN1CCC(NCc2cccnc2)CC1` [TCMDC-140758] the figure was -13.35%. With `CCN1CCC(N(CCCCCCCCc2ccc(C(F)(F)F)cc2)C(=O)Cn2c(CCc3cccc(F)c3F)cc(=O)c3ccccc32)CC1` [TCMDC-141376] the figure was 107.2%; with `O=S(=O)(c1ccc(OCc2ccc(Cl)cc2)cc1)c1cc2c(cc1OCc1ccccc1)CCN(C1CCC1)CC2` [TCMDC-135998], 60.24%; with `CC[C@H]1CN2CC[C@@H]1C[C@H]2[C@H](O)c1cc[n+]([O-])c2ccc(OC)cc12` [TCMDC-142004], 8.307%. On to `COc1cc(CCN(C)Cc2ccc(OC)c(OC)c2)ccc1NC(=O)c1cccc2c(=O)c3cccc(F)c3[nH]c12` [TCMDC-131854], for which the “% Inhibition” value turned out to be 37.94%. Under `CCNc1cc(C)nc(Nc2ccc(NC(=O)Cc3ccc(OC)cc3)cc2)n1` [TCMDC-124983] stands 15.74%. With `NC(=O)c1sc(-n2cnc3ccc(C(=O)NCCN4CCOCC4)cc32)cc1OCc1ccccc1C(F)(F)F` [TCMDC-135181] the figure was -45.79%; with `CN1CCN(Cc2cccc(-c3ccc4c(Nc5ccc(F)cc5Cl)ccnc4c3)c2)CC1` [TCMDC-138417], 75.62%; with `CCN(CC)CCCNc1ncc2c(-c3ccc(NC(=O)Nc4cc(C(F)(F)F)ccc4F)c(F)c3)nn(C)c2n1` [TCMDC-141609], 106.5%. With `COc1ccc2nccc([C@@H](O)CN3CCC(NCc4cc5ccccc5[nH]4)CC3)c2n1` [TCMDC-140670] the figure was 14.92%. On to `CSC1=NC(=Nc2c(C)cccc2C)C2(CCCCC2)N1c1ccccc1Cl` [TCMDC-124143], for which the “% Inhibition” value is recorded as 13.06%. Under `CS(=O)(=O)CCNCc1ccc(-c2ccc3ncnc(Nc4ccc(OCc5ccccc5)c(Cl)c4)c3c2)o1` [TCMDC-138467] stands 19.81%; under `COc1cc2c(c(Cl)c1OC)CCN(Cc1ccccc1)CC2c1ccc(NC(=O)C(F)(F)F)cc1` (stereo not drawn) [TCMDC-132075], 32.93%; under `Cl.Oc1ccc(Nc2nc(NCC3CCCO3)c3ccccc3n2)cc1` (centres unmarked) [TCMDC-123730], 79.07%.

On to `CC(C)(C)c1ccc(NC(=O)c2cccc(CN3CCCN(Cc4ccsc4)CC3)c2)cc1` [TCMDC-135992], for which the “% Inhibition” value is recorded as -46.34%. With `CCCN(CCC)C(=S)N=Nc1c(O)[nH]c2ccccc12` [TCMDC-138078] the figure was -20.57%. Under `O=C(CSc1nc(-c2ccccc2Cl)ns1)Nc1cccc(Cl)c1` [TCMDC-124548] stands 67.64%. With `CCCO[C@H](C(=O)OC)[C@@H](CC1Cc2ccccc2C1)C(=O)NCCC1=CCCCC1` [TCMDC-140419] the figure was -16.75%; with `Cc1ccc(NCC(=O)Nc2ccc(F)c(Cl)c2)cc1S(=O)(=O)N1CCOCC1` [TCMDC-123553], -4.453%. `N#Cc1cccc(C(=O)Nc2cccc(-c3cccc(CN4CCNCC4)c3)c2)c1` [TCMDC-132660]: the “% Inhibition” value is 26.75%. With `CN1CCN(c2ccnc3cc4ccccc4cc23)CC1` [TCMDC-124200] the figure was 1.444%. With `NCc1ccc(CNCc2cccc(-c3ccc(-c4nc5ccccc5[nH]4)cc3)c2)cc1` [TCMDC-132815] the figure was 106.4%; with `COc1ccc(NC(=O)N2CCN(CCCCCNC(=O)/C=C/c3ccc(C(F)(F)F)cc3)CC2)cc1Cl` [TCMDC-136097], -39.25%; with `CCOC(=O)CCCCOc1c(OC)cc(Cc2cnc(N)nc2N)cc1OC` [TCMDC-137291], 2.332%. For the compound `N#Cc1cncc(-c2nc3c(N4CCC(Cc5ccccc5)CC4)cccc3n2CCNCc2ccccc2)c1` [TCMDC-133546], the “% Inhibition” value is recorded as 51.69%. Under `OCCN1CCN(C(=S)Nc2ccccc2)CC1` [TCMDC-123846] stands -8.492%; under `CCN(CC)CCNc1ccnc2[nH]c3ccc(Cl)cc3c12` [TCMDC-131832], 4.266%; under `Cc1ncc(CN2CCC(C(=O)Nc3ccc(-c4nc5ccccc5o4)cc3)CC2)s1` [TCMDC-124675], 0.01985%. With `O=C(Nc1cccc(CN2CCCN(Cc3ccccc3)CC2)c1)c1cc2ccccc2s1` [TCMDC-141864] the figure was -29.46%.
